The structures appear in SMILES notation. Among all 44,000 compounds or so, fewer than 10 were called active. Calls come from the whole dose curve; as a rule, active = well fitted activation curve with a large enough effect; inconclusive = small, poorly fitted or top-dose-only effect, or another doubt; inactive = no such curve, though single readings can be large or run the other way. Not all results are given here.

Sequence of Beta-2 adrenergic receptor (Homo sapiens) (P07550 whole entry, looked up): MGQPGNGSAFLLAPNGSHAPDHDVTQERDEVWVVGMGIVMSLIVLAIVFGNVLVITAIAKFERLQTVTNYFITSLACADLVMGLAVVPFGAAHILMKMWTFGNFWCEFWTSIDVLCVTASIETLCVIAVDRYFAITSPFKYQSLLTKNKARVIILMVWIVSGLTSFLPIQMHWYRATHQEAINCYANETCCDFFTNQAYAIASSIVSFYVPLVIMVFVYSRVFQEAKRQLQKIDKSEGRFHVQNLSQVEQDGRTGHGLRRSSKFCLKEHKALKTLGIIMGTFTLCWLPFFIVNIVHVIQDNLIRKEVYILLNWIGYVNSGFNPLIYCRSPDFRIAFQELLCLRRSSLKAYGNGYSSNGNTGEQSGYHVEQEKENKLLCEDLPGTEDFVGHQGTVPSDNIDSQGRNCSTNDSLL

The assay concerns the target Beta-2 adrenergic receptor (Homo sapiens) (UniProt P07550). Description: qHTS assay of beta-arrestin-biased ligands of beta2-adrenergic receptor: NCGC Sytravon Library Screen.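 Note: 0% = DMSO and full agonism = EC100 isoproterenol or metaproterenol.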 To be noted: HTLA Tango cells, beta-arrestin recruitment, luciferase luminescence, 18 h; series mostly up to 46.1 µM; activation: at the top concentration. From the text: The concept of biased agonism is an emerging concept of molecular pharmacology which proposes that seven transmembrane receptors (7TMRs) or G protein-coupled receptors (GPCRs), exist in multiple signaling conformations and complexes and that ligands (either agonists or antagonists) can induce signaling biased responses for distinct signal transduction cascades. […] Furthermore, accumulating evidence over the last decade has drawn attention to a novel function of beta-arrestins as signal transducers that scaffold various signaling molecules upon activation of 7TMRs. […] This beta-arrestin-biased signaling presumably leads to distinct physiological outcomes from those by G protein activation. Additionally, the active receptor conformations which prefer on this beta-arrestin signaling are likely different from those activating G protein signaling. […] The goal of this screening project will be to discover and optimize novel beta-arrestin-biased ligands for beta2-AR signaling. A luminescent cell-based assay for beta2-AR-mediated agonism, known as the Tango assay, has been validated in which ligand binding of a recombinant beta2-AR and subsequent recruitment of a recombinant beta-arrestin lead to the release of the transcriptional activator tTA, which upregulates transcription of a tTA-responsive luciferase gene. […] Compounds from the NCGC Sytravon Library collection were screened as a concentration-titration series that ranged from 46 microM to 0.6 nM. NIH Molecular Libraries Probe Production Network [MLPCN] NIH Chemical Genomics Center [NCGC] MLPCN Grant: Fast-track/HHSN271700800025C PI: Bryan Roth and Bob Lefkowitz
Tango cells were dispensed into white, solid, tissue-culture-treated 1536-well plates at 1500 cells/well in DMEM, containing 1% fetal bovine serum (FBS). Then, 23 nL of compounds or DMSO were delivered to each well using a pin tool. Plates were incubated at 37 degrees C, 5% CO2 for 18 hr. Then 2.5 uL luminescent substrate mix (in-house prepared: 150 mM Tris-Cl, pH 7.6, 3 mM MgCl2, 1% Triton X-100, 5 mM DTT, 0.5 mM CoA, 0.15 mM ATP, 0.44 mM D-luciferin, final concentrations) was added to each well. Plates were then incubated for 15 minutes at room temperature, and subsequently measured on a ViewLux plate reader for luminescent signal using a clear filter with a 10 second exposure and 2x binning. The %Activity was determined from the corrected luminescence values. […] Concentration-response curves were fitted to the signals arising from the resulting luminescence. The concentration-effect curves were then classified based on curve quality (r2), response magnitude and degree of measured activity, and compounds were subsequently categorized based on their curve class.
With `CCOc1ccc(CNC(=O)c2cc(=O)[nH]c3ccc(S(=O)(=O)N4CCCCC4)cc23)cc1`, the “activation” value was -0.314% (inactive).

For the molecule `O=C(CC(NCc1cccnc1)C(=O)O)Nc1ccc(O)cc1` (stereo unspecified), the “activation” value was 0.126% (inactive). Regarding `CCc1nc2onc(C)c2c(=O)n1CC(=O)O`, the “activation” value was -1.3% (inactive). The result for `CCCCc1nn2c(=O)cc(COC(=O)c3cccc(NC(=O)COc4ccccc4)c3)nc2s1` reads 0.38% (inactive); that for `COc1ccccc1C(=O)OCc1cc(=O)n2nc(-c3cccs3)sc2n1`, -0.913% (inactive); that for `CCOc1ccccc1CNC(=O)Nc1cn(CC(C)C)c(=O)c2ccccc12`, 0.473% (inactive). Turning to `CC(=O)Nc1cc(C(=O)NCc2ccc(F)cc2Cl)ccc1Sc1ccc(Cl)cc1`, the “activation” value was 0.0643% (inactive). Take `O=S(=O)(c1ccc(Cl)cc1)c1nnn2c1nc(NC1CCCC1)c1sccc12`: the “activation” value is 3.34% (inactive). `CC(C)(C)c1ccc(C(=O)NCC(c2ccco2)S(=O)(=O)c2ccc(F)cc2)cc1` (stereo unspecified): the “activation” value was -0.628% (inactive). In the case of `COc1ccc(CCNc2nc(-c3ccc(Cl)cc3)cc(C(F)(F)F)n2)cc1OC` it was 0.359% (inactive).

On to `CCOc1ccc(Nc2ncnc3scc(-c4ccc(OC)cc4)c23)cc1`, for which the “activation” value is 0.966% (inactive).

With `Cc1cccc(NC(=O)CSc2nnc(CNC(=O)c3cccc(C)c3)n2-c2ccccc2)c1`, the “activation” value was 0.652% (inactive). In the case of `Cc1c(C(=O)NCc2ccccc2Br)oc2ccc3c(c12)C(=O)CC(C)(C)O3` it was 0.769% (inactive). In the case of `O=c1c(NCc2cccs2)nccn1-c1ccccc1` it was -0.476% (inactive); in that of `COc1ccccc1Nc1c2c(nc3ccc(NC(=O)/C=C/c4cc(OC)c(OC)c(OC)c4)cc13)CCCC2`, -0.0014% (inactive).

For `CC(=O)N1CCc2cc(Br)cc(S(=O)(=O)CCC(=O)NCCc3ccc(Cl)cc3)c21`, the “activation” value was -1.89% (inactive). `Cc1ccccc1CNC(=O)C1CCCN(S(=O)(=O)N(C)c2ccc(F)cc2)C1` (stereo unspecified): the “activation” value is -0.584% (inactive).

Take `CCOc1cccc(CNC(=O)c2ccc(N3CCCC3)c(NC(=O)Nc3ccccc3CC)c2)c1`: the “activation” value was 0.0293% (inactive). In the case of `Cc1ccc(CN2CCC(CNC(=O)c3cnn(-c4ccccc4Cl)c3C3CCN(C(=O)OC(C)(C)C)CC3)CC2)cc1` it was -0.282% (inactive). As to `COc1cc(OC)c(NC(=O)Cc2ccc(-n3c(C)nc4cccnc43)cc2)cc1Cl`, the “activation” value is 0.0247% (inactive). For `COc1ccc2c(c1)c(N1CCCC1=O)c(C(=O)Nc1ccc(OC)c(Cl)c1)n2C`, the “activation” value was 1.84% (inactive). The result for `O=C(CC1N=C2c3ccccc3N=C(SCc3ccc(F)cc3)N2C1=O)NCc1cccs1` (stereo unspecified) reads 10.6% (inactive). Consider `CCOc1ccc(C(=O)c2cn(Cc3ccc(F)cc3)c3ccc(F)cc3c2=O)cc1`, for which the “activation” value is -0.931% (inactive). In the case of `COc1ccccc1CNC(=O)CCn1c(=O)c2ccccc2n(CC(=O)Nc2ccc(Br)cc2F)c1=O`, the “activation” value was -1.31% (inactive).

Consider `CCOc1ccc(N(CC)S(=O)(=O)N2CCCC(C(=O)NCc3ccc(Cl)cc3)C2)cc1` (stereo unspecified), for which the “activation” value is 2.98% (inactive). Consider `COC(=O)c1cc(S(=O)(=O)N2CCN(c3cc(Cl)ccc3C)CC2)c[nH]1`, for which the “activation” value was 0.398% (inactive). The result for `Cc1ccc(Cl)cc1NC(=O)CSc1nc2ccccc2nc1Cc1ccccc1` reads -0.671% (inactive). `COC(=O)c1ccc2c(c1)N(CC(=O)Nc1ccc(C)c(C)c1)C(=O)c1ccccc1S2`: the “activation” value was 0.0004% (inactive). The result for `CCc1ccccc1NC(=O)CSc1nnc(-c2ccccc2)c(-c2ccccc2)n1` reads 0.425% (inactive). On to `COc1ccc(-c2c(C)c3ccc(O)c(CN4CCN(C)CC4)c3oc2=O)cc1OC`, for which the “activation” value was 0.151% (inactive).

Regarding `CCOC(=O)c1ccc2c(c1)N(Cc1cccc(OC)c1)C(=O)c1ccccc1S2(=O)=O`, the “activation” value is -1.14% (inactive).

`CCN(Cc1ccccc1)Cc1c(O)ccc2c(=O)c(-c3ccc(Cl)cc3Cl)coc12`: the “activation” value is 0.878% (inactive). The result for `COC(=O)c1ccc(Cn2c(SCC(=O)N(C)c3ccccc3)nc3ccccc32)cc1` reads 0.519% (inactive); that for `Cc1ccc(CNC(=O)CCNS(=O)(=O)c2ccc3c(c2)oc(=O)n3C)cc1`, 0.362% (inactive); that for `CSc1ccc(CCNC(=O)c2cc(C)nc3c2c(C)nn3-c2cccc(F)c2)cc1`, 1.93% (inactive).

Consider `COc1cc(NC(=O)c2cc3ccc4cccnc4c3[nH]2)cc(OC)c1OC`, for which the “activation” value was 1.03% (inactive). The result for `CCCCCn1c(=O)[nH]c2cc(C(=O)Nc3ccc(F)cc3)ccc2c1=O` reads 0.0091% (inactive); that for `Cc1ccc(NC(=O)Nc2sc3nc4n(c(=O)c3c2C)CCC(C)CC4)c(Cl)c1` (stereo unspecified), 0.293% (inactive); that for `Cc1ccc(-n2ncc(C(=O)N(C)Cc3ccccc3)c2-n2cccc2)cc1`, -1.39% (inactive). In the case of `COc1ccccc1NC(=O)C1=C(C)Nc2ncnn2C1c1sccc1C` (stereo unspecified) it was -0.49% (inactive).

On to `Cc1ccc(CNC(=O)CCC(=O)N2CC(C)Sc3ccccc32)cc1` (stereo unspecified), for which the “activation” value is -0.354% (inactive). In the case of `COc1ccccc1N1CCN(CCCNC(=O)c2cnn(-c3ccccc3Cl)c2C2CCN(C(=O)OC(C)(C)C)CC2)CC1` it was 0.105% (inactive).

`Cc1ccc(Cl)cc1NC(=O)C(C)n1nnc2sc(-c3ccccc3)cc2c1=O` (stereo unspecified): the “activation” value is -0.567% (inactive). The result for `Cc1ccc(Cl)cc1NC(=O)Cc1ccc(-n2c(C)nc3cccnc32)cc1` reads 1.55% (inactive); that for `Cc1cc2c(cc3c(SCc4nc(-c5ccccc5)oc4C)nnc(C)n32)o1`, -0.472% (inactive). The result for `Cc1ccc(-c2nn3c(=O)cc(CN4CCN(C(=O)Nc5cccc(C(F)(F)F)c5)CC4)nc3s2)cc1` reads -0.373% (inactive); that for `Cc1ccccc1NC(=O)Cn1c(=O)n(CCc2ccccc2)c(=O)c2ccccc21`, -2.33% (inactive); that for `CCCn1c2ccccc2c2cnn(CC(=O)N(CC)c3cc(C)ccc3C)c(=O)c21`, 0.931% (inactive). In the case of `O=C(COc1ccc(Cl)cc1)Nc1ccccc1OCc1cc(=O)n2ccccc2n1` it was -0.53% (inactive). Turning to `CCc1ccccc1NC(=O)CCOc1ccccc1`, the “activation” value was -1.06% (inactive). For `CCC(C(=O)Nc1cc(OC)ccc1OC)n1c(=O)c(C(F)(F)F)nc2ccccc21` (stereo unspecified), the “activation” value was 0.639% (inactive).

For the origin of these results see PubChem BioAssay AID1347077 (National Center for Advancing Translational Sciences (NCATS), 2019).
